Source: PubChem BioAssay (EPA / NIEHS)
Values joined by “and” are separate entries in the source; they are usually repeats but may differ in a detail not shown here. Equal entries are not always repeated. Records with an inconclusive call do not appear. Where a structure was tested more than once in an assay, its records may differ in their call. Active and inactive are the calls of the source. Rule for the calls: active = hit-call score of the fitted dose curve at least 0.9, where 1 is the maximum; inconclusive = response in the unintended direction; inactive = score below 0.9.

Key:
[1] = biological target: human Acetylcholinesterase (AChE), ACHE (gene 43) (UniProt P22303); assay: NVS_ENZ_hAChE: NovaScreen (NVS) Enzymatic Assay for human Acetylcholinesterase (AChE) (AID 2283129)
Summary of the method: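 Actives from a duplicate single-point screen (25 uM) were followed up in concentration series. Enzyme activity read by absorbance (colorimetric) 0.33 hour after dosing, cell-free, normalized to DMSO, with loss of signal scored.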

rat CYP2B1, gene 24300 = assay: NVS_ADME_rCYP2B1: NovaScreen (NVS) CYP450-related Enzyme Activity (ADME) Assay for rat CYP2B1 (AID 2283117)
Experimental: (§1) NVS_ADME_rCYP2B1 is a biochemical, single-readout assay that uses extracted gene-proteins in a cell-free assay. Measurements were taken 0.75 hour after chemical dosing in a 96-well plate.NVS_ADME_rCYP2B1 is one of one assay component(s) measured or calculated from the NVS_ADME_rCYP2B1 assay. It is designed to make measurements of enzyme activity, a form of enzyme reporter, as detected with fluorescence intensity signals by Fluorescence technology.Data from the assay component NVS_ADME_rCYP2B1 was analyzed into 1 assay endpoint. This assay endpoint, NVS_ADME_rCYP2B1, was analyzed in the positive analysis fitting direction relative to Acetonitrile as the negative control and baseline of activity. Using a type of enzyme reporter, loss-of-signal activity can be used to understand changes in the enzymatic activity as they relate to the gene Cyp2b1. Furthermore, this assay endpoint can be referred to as a primary readout, because this assay has produced multiple assay endpoints where this one serves a enzymatic activity function. To generalize the intended target to other relatable targets, this assay endpoint is annotated to the cyp intended target family, where the subfamily is xenobiotic metabolism.
(§2) Binding assays used specific radioligands (tritiated, iodinated) with non-radioactive competitive displacement ligands in agonist or antagonist protocols (as indicated) and various reference compounds and inhibitors to titrate specific binding to receptors and transporters. Most enzyme assays (CYPs, kinases, phosphatases, proteases, HDACs) used recombinant protein and specific substrates (fluorescence mostly, some colorimetric and radioactive) and inhibitors, followed by a biochemical separation of substrate and product. All assays for the biochemical HTS were initially run in duplicate at a single concentration (10 uM for CYP450 assays and 25 uM for all others). Assay-chemical combinations meeting a pre-defined threshold (e.g., 30% inhibition and other criteria defined below) were then run in singleton concentration-response format with maximum concentration of 20 uM for CYPs and 50 uM for all others. Each assay was run with positive and negative controls, and concurrent controls on every plate. The follow-up (secondary) screen tested active chemical-pairs in concentration series, as well as a few additional assays not tested in the primary screen, some selected negative inactives, and several cases re-run in the concentration series for confirmatory purposes.

[2] = biological target: rat CYP2C11, Cyp2c11 (gene 29277) (UniProt P08683); assay: NVS_ADME_rCYP2C11: NovaScreen (NVS) CYP450-related Enzyme Activity (ADME) Assay for rat CYP2C11 (AID 2283118)
Summary of the method: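 Screened first at 10 uM in duplicate, hits followed by concentration-response. Recombinant rat enzyme activity monitored by fluorescence 0.33 h post-dosing, normalised to acetonitrile negative control.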

[3] = biological target: rat CYP2C12, Cyp2c12 (gene 25011) (UniProt P11510); assay: NVS_ADME_rCYP2C12: NovaScreen (NVS) CYP450-related Enzyme Activity (ADME) Assay for rat CYP2C12 (AID 2283119)
Experimental: as §1, with “NVS_ADME_rCYP2C12” for “NVS_ADME_rCYP2B1”, “0.5” for “0.75”, “plate.NVS_ADME_rCYP2C12” for “plate.NVS_ADME_rCYP2B1”, “NVS_ADME_rCYP2C12,” for “NVS_ADME_rCYP2B1,”, “Cyp2c12.” for “Cyp2b1.”
Binding assays used specific radioligands (tritiated, iodinated) with non-radioactive competitive displacement ligands in agonist or antagonist protocols (as indicated) and various reference compounds and inhibitors to titrate specific binding to receptors and transporters. Most enzyme assays (CYPs, kinases, phosphatases, proteases, HDACs) used recombinant protein and specific substrates (fluorescence mostly, some colorimetric and radioactive) and inhibitors, followed by a biochemical separation of substrate and product. All assays for the biochemical HTS were initially run in duplicate at a single concentration (10 uM for CYP450 assays and 25 uM for all others). […] Each assay was run with positive and negative controls, and concurrent controls on every plate. […]

[4] = biological target: rat CYP2C13, Cyp2c13 (gene 171521) (UniProt P20814); assay: NVS_ADME_rCYP2C13: NovaScreen (NVS) CYP450-related Enzyme Activity (ADME) Assay for rat CYP2C13 (AID 2283121)
Experimental: as §1, with “NVS_ADME_rCYP2C13” for “NVS_ADME_rCYP2B1”, “plate.NVS_ADME_rCYP2C13” for “plate.NVS_ADME_rCYP2B1”, “NVS_ADME_rCYP2C13,” for “NVS_ADME_rCYP2B1,”, “Cyp2c13.” for “Cyp2b1.”
as §2, with “Assay-chemical combinations meeting a pre-defined threshold (e.g., 30% inhibition and other criteria defined below) were then run in singleton concentration-response format with maximum concentration of 20 uM for CYPs and 50 uM for all others.” left out

rat CYP2C6, gene 293989 = assay: NVS_ADME_rCYP2C6: NovaScreen (NVS) CYP450-related Enzyme Activity (ADME) Assay for rat CYP2C6 (AID 2283120)
Experimental: as §1, with “NVS_ADME_rCYP2C6” for “NVS_ADME_rCYP2B1”, “1” for “0.75”, “plate.NVS_ADME_rCYP2C6” for “plate.NVS_ADME_rCYP2B1”, “NVS_ADME_rCYP2C6,” for “NVS_ADME_rCYP2B1,”, “Cyp2c6v1.” for “Cyp2b1.”
Binding assays used specific radioligands (tritiated, iodinated) with non-radioactive competitive displacement ligands in agonist or antagonist protocols (as indicated) and various reference compounds and inhibitors to titrate specific binding to receptors and transporters. Most enzyme assays (CYPs, kinases, phosphatases, proteases, HDACs) used recombinant protein and specific substrates (fluorescence mostly, some colorimetric and radioactive) and inhibitors, followed by a biochemical separation of substrate and product. All assays for the biochemical HTS were initially run in duplicate at a single concentration (10 uM for CYP450 assays and 25 uM for all others). […]

rat CYP3A1, gene 25642 = assay: NVS_ADME_rCYP3A1: NovaScreen (NVS) CYP450-related Enzyme Activity (ADME) Assay for rat CYP3A1 (AID 2283126)
Summary of the method: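 Compounds went first at 10 uM duplicate, then to series with 20 uM maximum. Fluorescence from substrate turnover by the recombinant enzyme was measured 0.5 h post-dosing, inhibition scored against acetonitrile vehicle.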

[5] = biological target: rat CYP3A2, Cyp3a2 (gene 266682) (UniProt P05183); assay: NVS_ADME_rCYP3A2: NovaScreen (NVS) CYP450-related Enzyme Activity (ADME) Assay for rat CYP3A2 (AID 2283128)
Summary of the method: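 Fluorescence readout of extracted rat CYP3A2 activity 0.5 h post-dose, acetonitrile as negative control. Single-point testing in duplicate at 10 uM, followed by concentration series to a 20 uM maximum for actives.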

[6] = biological target: human AMP-activated Protein Kinase, alpha 1 (AMPKa1), PRKAA1 (gene 5562) (UniProt Q13131); assay: NVS_ENZ_hAMPKa1: NovaScreen (NVS) Enzymatic Assay for human AMP-activated Protein Kinase, alpha 1 (AMPKa1) (AID 2283130)
Summary of the method: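 Compounds were screened in duplicate at 25 uM, and those reaching ~30% inhibition were titrated up to 50 uM. The enzyme was recombinant human AMPKα1, and kinase turnover was read by fluorescence/mobility shift 1 h post-dosing as loss of signal versus DMSO.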

[7] = biological target: human Caspase 10 (CASP10), CASP10 (gene 843) (UniProt Q92851); assay: NVS_ENZ_hCASP10: NovaScreen (NVS) Enzymatic Assay for human Caspase 10 (CASP10) (AID 2283133)
Summary of the method: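 Fluorescence-intensity enzyme read-out of E. coli-expressed CASP10 activity, 1 h after compound. Single-point duplicates at 25 uM preceded concentration-response testing (top 50 uM) of hits; inhibition expressed as signal loss versus DMSO.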

Chain of rat CYP2C11, Cyp2c11 (gene 29277) (P08683 whole entry, looked up): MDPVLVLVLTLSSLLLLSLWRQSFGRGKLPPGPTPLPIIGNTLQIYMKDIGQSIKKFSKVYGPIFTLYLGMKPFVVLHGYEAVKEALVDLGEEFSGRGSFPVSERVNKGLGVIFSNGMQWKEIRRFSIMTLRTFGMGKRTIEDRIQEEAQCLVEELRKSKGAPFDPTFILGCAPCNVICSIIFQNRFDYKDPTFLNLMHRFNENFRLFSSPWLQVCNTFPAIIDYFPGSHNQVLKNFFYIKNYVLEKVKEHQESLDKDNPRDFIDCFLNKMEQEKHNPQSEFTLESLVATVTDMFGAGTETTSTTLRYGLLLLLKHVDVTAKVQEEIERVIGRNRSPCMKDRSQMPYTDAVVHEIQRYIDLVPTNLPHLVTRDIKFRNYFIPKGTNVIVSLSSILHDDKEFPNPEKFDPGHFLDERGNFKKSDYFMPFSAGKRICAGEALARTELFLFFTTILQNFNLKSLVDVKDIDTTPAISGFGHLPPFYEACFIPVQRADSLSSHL
Chain of rat CYP3A2, Cyp3a2 (gene 266682) (P05183 whole entry, looked up): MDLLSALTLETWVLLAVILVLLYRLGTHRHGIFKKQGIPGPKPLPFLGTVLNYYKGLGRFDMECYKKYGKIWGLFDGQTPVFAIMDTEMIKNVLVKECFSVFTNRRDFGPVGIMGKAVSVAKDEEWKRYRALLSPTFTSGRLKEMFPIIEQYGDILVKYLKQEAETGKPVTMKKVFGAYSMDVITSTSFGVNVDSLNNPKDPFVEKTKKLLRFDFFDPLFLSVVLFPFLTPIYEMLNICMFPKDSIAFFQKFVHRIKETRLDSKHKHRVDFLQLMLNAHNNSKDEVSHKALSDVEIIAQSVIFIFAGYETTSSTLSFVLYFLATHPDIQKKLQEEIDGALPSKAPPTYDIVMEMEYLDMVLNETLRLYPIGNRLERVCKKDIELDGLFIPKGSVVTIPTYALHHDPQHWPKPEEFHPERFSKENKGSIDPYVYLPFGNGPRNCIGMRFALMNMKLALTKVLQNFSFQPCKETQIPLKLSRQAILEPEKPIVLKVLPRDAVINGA
Chain of rat CYP2C13, Cyp2c13 (gene 171521) (P20814 whole entry, looked up): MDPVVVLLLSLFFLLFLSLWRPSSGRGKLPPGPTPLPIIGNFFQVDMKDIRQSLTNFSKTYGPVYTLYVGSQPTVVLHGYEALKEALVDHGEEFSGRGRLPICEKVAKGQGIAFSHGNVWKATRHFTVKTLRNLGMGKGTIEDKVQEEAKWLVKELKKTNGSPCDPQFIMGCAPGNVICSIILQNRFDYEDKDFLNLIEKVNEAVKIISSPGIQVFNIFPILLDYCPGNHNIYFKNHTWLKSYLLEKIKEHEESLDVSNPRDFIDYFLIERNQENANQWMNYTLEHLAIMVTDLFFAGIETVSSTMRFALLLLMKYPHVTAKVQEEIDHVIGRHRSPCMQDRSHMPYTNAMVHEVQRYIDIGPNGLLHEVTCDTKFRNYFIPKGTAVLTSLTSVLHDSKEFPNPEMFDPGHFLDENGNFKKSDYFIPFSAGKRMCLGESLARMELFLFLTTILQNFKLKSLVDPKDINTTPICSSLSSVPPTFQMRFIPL
Chain of human Acetylcholinesterase (AChE), ACHE (gene 43) (P22303 whole entry, looked up): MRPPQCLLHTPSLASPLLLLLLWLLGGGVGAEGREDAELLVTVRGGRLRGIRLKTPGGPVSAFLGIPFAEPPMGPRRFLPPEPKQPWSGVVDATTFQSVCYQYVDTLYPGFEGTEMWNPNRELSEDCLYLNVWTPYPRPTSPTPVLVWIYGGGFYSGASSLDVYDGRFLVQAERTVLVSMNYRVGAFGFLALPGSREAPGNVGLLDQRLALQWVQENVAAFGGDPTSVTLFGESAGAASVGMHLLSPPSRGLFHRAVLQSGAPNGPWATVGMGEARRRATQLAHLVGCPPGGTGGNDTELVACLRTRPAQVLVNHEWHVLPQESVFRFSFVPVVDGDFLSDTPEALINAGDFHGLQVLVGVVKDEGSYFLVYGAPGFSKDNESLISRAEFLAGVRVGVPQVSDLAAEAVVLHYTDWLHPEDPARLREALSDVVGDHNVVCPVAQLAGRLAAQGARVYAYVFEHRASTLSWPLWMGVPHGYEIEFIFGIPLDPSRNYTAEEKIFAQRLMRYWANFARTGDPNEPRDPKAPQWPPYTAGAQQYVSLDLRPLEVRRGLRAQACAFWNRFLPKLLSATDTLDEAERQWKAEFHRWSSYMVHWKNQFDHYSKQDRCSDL
Chain of rat CYP2C12, Cyp2c12 (gene 25011) (P11510 whole entry, looked up): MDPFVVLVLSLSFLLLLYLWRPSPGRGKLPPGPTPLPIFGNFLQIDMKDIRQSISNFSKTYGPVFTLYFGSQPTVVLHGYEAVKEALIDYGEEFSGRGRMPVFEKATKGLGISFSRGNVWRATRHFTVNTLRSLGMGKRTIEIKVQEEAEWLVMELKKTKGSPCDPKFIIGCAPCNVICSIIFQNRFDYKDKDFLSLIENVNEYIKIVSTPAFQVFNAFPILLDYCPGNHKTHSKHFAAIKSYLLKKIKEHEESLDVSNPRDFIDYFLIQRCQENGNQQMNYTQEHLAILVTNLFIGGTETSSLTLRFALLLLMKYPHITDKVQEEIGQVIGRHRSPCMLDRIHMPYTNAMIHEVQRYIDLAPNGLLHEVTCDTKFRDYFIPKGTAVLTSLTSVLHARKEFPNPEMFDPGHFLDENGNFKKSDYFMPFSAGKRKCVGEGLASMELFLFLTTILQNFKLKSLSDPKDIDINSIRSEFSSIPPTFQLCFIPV
Chain of human AMP-activated Protein Kinase, alpha 1 (AMPKa1), PRKAA1 (gene 5562) (Q13131 whole entry, looked up): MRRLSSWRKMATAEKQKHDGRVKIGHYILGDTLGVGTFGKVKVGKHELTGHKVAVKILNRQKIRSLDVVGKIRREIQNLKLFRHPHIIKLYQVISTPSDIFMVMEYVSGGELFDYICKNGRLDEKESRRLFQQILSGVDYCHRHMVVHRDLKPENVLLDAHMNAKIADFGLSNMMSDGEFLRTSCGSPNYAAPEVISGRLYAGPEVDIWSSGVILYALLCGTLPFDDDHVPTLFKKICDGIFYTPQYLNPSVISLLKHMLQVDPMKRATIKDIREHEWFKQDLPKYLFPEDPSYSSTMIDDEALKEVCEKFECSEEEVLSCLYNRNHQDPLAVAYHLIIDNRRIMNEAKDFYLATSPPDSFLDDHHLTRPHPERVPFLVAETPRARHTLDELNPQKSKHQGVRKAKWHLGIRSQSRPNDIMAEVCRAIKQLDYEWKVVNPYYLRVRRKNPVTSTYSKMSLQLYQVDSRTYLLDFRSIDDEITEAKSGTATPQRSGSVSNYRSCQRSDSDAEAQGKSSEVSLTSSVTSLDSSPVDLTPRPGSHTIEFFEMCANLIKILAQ
Chain of human Caspase 10 (CASP10), CASP10 (gene 843) (Q92851 whole entry, looked up): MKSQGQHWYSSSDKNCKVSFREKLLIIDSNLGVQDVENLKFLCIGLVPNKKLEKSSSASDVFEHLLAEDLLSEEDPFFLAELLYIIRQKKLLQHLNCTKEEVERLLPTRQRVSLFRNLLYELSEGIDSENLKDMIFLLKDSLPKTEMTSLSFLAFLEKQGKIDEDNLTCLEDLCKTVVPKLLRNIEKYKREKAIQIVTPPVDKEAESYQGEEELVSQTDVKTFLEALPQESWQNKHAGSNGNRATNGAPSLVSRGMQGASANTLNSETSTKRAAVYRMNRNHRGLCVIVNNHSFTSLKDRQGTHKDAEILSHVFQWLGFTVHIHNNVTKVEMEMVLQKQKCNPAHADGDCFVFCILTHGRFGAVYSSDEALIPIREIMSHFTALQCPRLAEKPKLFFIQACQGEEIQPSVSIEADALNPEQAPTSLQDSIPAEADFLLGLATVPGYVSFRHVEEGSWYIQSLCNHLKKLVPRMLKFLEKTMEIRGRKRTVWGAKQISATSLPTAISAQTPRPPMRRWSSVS

## COc1cc(-c2ccc(N)c(OC)c2)ccc1N
[1]
  AC50: 13.8 µM (active)

## CCN1CCC2(CC1)COc1cc3c(cc12)N(C(=O)c1ccc(-c2ccc(-c4nnc(C)o4)cc2C)cc1)CC3
[1]
  AC50: 4.69 µM (active)

## CC1(C)CCC(Cc2ccc(Cl)cc2)C1(O)Cn1cncn1 (stereo not drawn)
Rat CYP2B1, gene 24300
  AC50: 385 nM (active)
[2]
  AC50: 121 nM (active)
[3]
  AC50: 5.15 µM (active)
[4]
  AC50: 1.17 µM (active)

## CCOC(=O)Nc1cccc(OC(=O)Nc2ccccc2)c1
[3]
  AC50: 10 µM (active)
[4]
  AC50: 10.4 µM (active)

## O=C1C2(Cl)C3(Cl)C4(Cl)C(Cl)(Cl)C5(Cl)C3(Cl)C1(Cl)C5(Cl)C24Cl (stereo not drawn)
Rat CYP2B1, gene 24300
  AC50: 1.61 µM (active) and 5.98 µM (active)
  outcome: inactive
[2]
  AC50: 193 nM (active) and 1.16 µM (active) and 250 nM (active)
Rat CYP2C6, gene 293989
  AC50: 7.93 µM (active) and 5.36 µM (active)
Rat CYP3A1, gene 25642
  AC50: 6.55 µM (active) and 3.69 µM (active)
[5]
  AC50: 3.98 µM (active) and 7.08 µM (active) and 1.19 µM (active)

## Clc1ccc(C2(Cn3cncn3)CC(Br)CO2)c(Cl)c1 (stereo not drawn)
Rat CYP2B1, gene 24300
  AC50: 41.1 nM (active)
[2]
  AC50: 1590 nM (active)
[3]
  AC50: 11 µM (active)
Rat CYP2C6, gene 293989
  AC50: 4.68 µM (active)
[4]
  AC50: 1.87 µM (active)
Rat CYP3A1, gene 25642
  AC50: 721 nM (active)
[5]
  AC50: 1.91 µM (active)

## CC(C)C1CCC(Cc2ccc(Cl)cc2)C1(O)Cn1cncn1 (stereo not drawn)
Rat CYP2B1, gene 24300
  AC50: 2040 nM (active)

## Oc1cccc2cccnc12
[1]
  outcome: inactive

## COP(=S)(OC)Oc1ccc(Sc2ccc(OP(=S)(OC)OC)cc2)cc1
[2]
  AC50: 8460 nM (active)
Rat CYP2C6, gene 293989
  AC50: 2.96 µM (active)
Rat CYP3A1, gene 25642
  AC50: 9920 nM (active)

## CC(=O)[O][Hg][c]1ccccc1
[1]
  AC50: 40 µM (active)
[6]
  AC50: 14 µM (active)

## Fc1ccc(C2(Cn3cncn3)OC2c2ccccc2Cl)cc1 (stereo not drawn)
Rat CYP2B1, gene 24300
  AC50: 3090 nM (active)
[2]
  AC50: 974 nM (active)
[4]
  AC50: 0.377 µM (active)

## O=C(O)C(F)(F)C(F)(F)C(F)(F)C(F)(F)C(F)(F)C(F)(F)C(F)(F)C(F)(F)C(F)(F)C(F)(F)F
[7]
  outcome: inactive

## CC(C)(C)c1cc(O)ccc1O
[1]
  outcome: inactive
